# This excerpt belongs to a sample that is enriched for the strongest signals.
# Key:
# Test in all cases: glycan array binding signal (z-score within array); higher = stronger binding
# Settings in all cases: glycan notation: IUPAC condensed, linker removed
# [1] = target: Fuc(a1-2)Gal(b1-4)GlcNAc(b1-3)[Fuc(a1-2)Gal(b1-4)GlcNAc(b1-6)]GalNAc
# In short: (§1)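 Glycan array binding is given as a within-array Z-score, which can be read as non-binding when negative. The arrays, 3228 of them, came from the Consortium for Functional Glycomics database and were retained only where the protein sequence was available. Z-scores were averaged across arrays of the same protein sequence at different concentrations or buffers and across linkers.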
# [2] = target: Fuc(a1-2)Gal(b1-4)[Fuc(a1-3)]GlcNAc(b1-3)Gal(b1-4)[Fuc(a1-3)]GlcNAc(b1-3)Gal(b1-4)[Fuc(a1-3)]GlcNAc
# In short: as §1
# [3] = target: Fuc(a1-2)[Gal(a1-3)]Gal(b1-4)[Fuc(a1-3)]GlcNAc
# In short: as §1
# [4] = target: Fuc(a1-2)[GalNAc(a1-3)]Gal(b1-3)GlcNAc(b1-3)GalNAc
# In short: as §1
# [5] = target: Fuc(a1-2)[GalNAc(a1-3)]Gal(b1-4)Glc
# In short: as §1
# [6] = target: Fuc(a1-2)[GalNAc(a1-3)]Gal(b1-4)GlcNAc(b1-3)[Fuc(a1-2)[GalNAc(a1-3)]Gal(b1-4)GlcNAc(b1-6)]GalNAc
# In short: as §1
# [7] = target: Fuc(a1-3)[Gal(b1-4)]Glc6S
# In short: as §1
# [8] = target: Fuc(a1-3)[Gal3S(b1-4)]GlcNAc
# In short: as §1
# [9] = target: Fuc(a1-3)[GalNAc(b1-4)]GlcNAc6S
# In short: as §1
# [10] = target: Gal(a1-3)Gal(b1-4)Glc
# In short: as §1
# [11] = target: Gal(a1-3)Gal(b1-4)GlcNAc(b1-6)GalNAc
# In short: as §1
# [12] = target: Gal(a1-3)[Gal(a1-4)]Gal(b1-4)GlcNAc
# In short: as §1
# [13] = target: Gal(b1-3)GalNAc(b1-4)Gal(b1-4)Glc
# In short: as §1
# [14] = target: Gal(b1-3)GlcNAc(b1-2)Man(a1-3)[GlcNAc(b1-4)][Gal(b1-3)GlcNAc(b1-2)Man(a1-6)]Man(b1-4)GlcNAc(b1-4)GlcNAc
# In short: as §1
# [15] = target: Gal(b1-3)[Fuc(a1-4)]GlcNAc(b1-3)Gal(b1-4)[Fuc(a1-3)]GlcNAc
# In short: as §1
# [16] = target: Gal(b1-4)GalNAc(a1-3)[Fuc(a1-2)]Gal(b1-4)GlcNAc
# In short: as §1
# [17] = target: Gal(b1-4)Glc6S
# In short: as §1
# [18] = target: Gal(b1-4)GlcNAc(b1-2)Man(a1-6)[Man(a1-3)]Man(b1-4)GlcNAc(b1-4)GlcNAc
# In short: as §1
# [19] = target: Gal(b1-4)GlcNAc(b1-2)[Gal(b1-4)GlcNAc(b1-6)]Man(a1-6)[Gal(b1-4)GlcNAc(b1-2)Man(a1-3)]Man(b1-4)GlcNAc(b1-4)[Fuc(a1-6)]GlcNAc
# In short: as §1
# [20] = target: Gal(b1-4)GlcNAc(b1-2)[Gal(b1-4)GlcNAc(b1-6)]Man(a1-6)[GlcNAc(b1-4)][Gal(b1-4)GlcNAc(b1-2)Man(a1-3)]Man(b1-4)GlcNAc(b1-4)GlcNAc
# In short: as §1
# [21] = target: Gal(b1-4)GlcNAc(b1-3)Gal(b1-4)GlcNAc(b1-3)Gal(b1-4)GlcNAc(b1-3)Gal(b1-4)GlcNAc(b1-2)[Gal(b1-4)GlcNAc(b1-3)Gal(b1-4)GlcNAc(b1-3)Gal(b1-4)GlcNAc(b1-3)Gal(b1-4)GlcNAc(b1-6)]Man(a1-6)[Gal(b1-4)GlcNAc(b1-3)Gal(b1-4)GlcNAc(b1-3)Gal(b1-4)GlcNAc(b1-3)Gal(b1-4)GlcNAc(b1-2)Man(a1-3)]Man(b1-4)GlcNAc(b1-4)[Fuc(a1-6)]GlcNAc
# In short: as §1
# [22] = target: Gal3S(b1-4)[Fuc(a1-3)]GlcNAc6S
# In short: as §1
# [23] = target: Gal3S6S(b1-4)GlcNAc6S
# In short: as §1
# [24] = target: Gal4S(b1-4)GlcNAc
# In short: as §1
# [25] = target: Gal4S6S(b1-4)GlcNAc
# In short: as §1
# [26] = target: Gal6S(b1-3)GlcNAc6S
# In short: as §1
# [27] = target: GalNAc(b1-4)GlcNAc
# In short: as §1
# [28] = target: GalNAc(b1-4)GlcNAc6S
# In short: as §1
# [29] = target: GalNAc6S(b1-4)GlcNAc
# In short: as §1
# [30] = target: GlcNAc(b1-2)Man(a1-3)[GlcNAc(b1-2)Man(a1-6)]Man(b1-4)GlcNAc(b1-4)GlcNAc
# In short: as §1
# [31] = target: GlcNAc(b1-2)[GlcNAc(b1-6)]Man(a1-6)[GlcNAc(b1-2)Man(a1-3)]Man(b1-4)GlcNAc(b1-4)[Fuc(a1-6)]GlcNAc
# In short: as §1
# [32] = target: GlcNAc(b1-2)[GlcNAc(b1-6)]Man(a1-6)[GlcNAc(b1-4)][GlcNAc(b1-2)Man(a1-3)]Man(b1-4)GlcNAc(b1-4)GlcNAc
# In short: as §1
# [33] = target: GlcNAc(b1-4)[GlcNAc(b1-6)]GalNAc
# In short: as §1
# [34] = target: GlcNAc(b1-6)GalNAc
# In short: as §1
# [35] = target: GlcNAc6S(b1-3)Gal(b1-4)GlcNAc
# In short: as §1
# [36] = target: Man(a1-2)Man(a1-2)Man(a1-6)[Man(a1-3)]Man
# In short: as §1
# [37] = target: Man(a1-2)Man(a1-6)[Man(a1-3)]Man(a1-6)[Man(a1-2)Man(a1-2)Man(a1-3)]Man
# In short: as §1
# [38] = target: Man(a1-3)[Man(a1-6)]Man(a1-6)[Man(a1-3)]Man(b1-4)GlcNAc(b1-4)GlcNAc
# In short: as §1
# [39] = target: Neu5Ac(a2-3)Gal(b1-3)GlcNAc(b1-6)GalNAc
# In short: as §1
# [40] = target: Neu5Ac(a2-3)Gal(b1-3)[GlcNAc(b1-6)]GalNAc
# In short: as §1
# [41] = target: Neu5Ac(a2-3)Gal(b1-4)GlcNAc(b1-3)Gal(b1-4)[Fuc(a1-3)]GlcNAc
# In short: as §1
# [42] = target: Neu5Ac(a2-3)Gal(b1-4)[Fuc(a1-3)]GlcNAc(b1-3)Gal
# In short: as §1
# [43] = target: Neu5Ac(a2-3)Gal6S(b1-4)[Fuc(a1-3)]GlcNAc
# In short: as §1
# [44] = target: Neu5Ac(a2-6)Gal(b1-4)GlcNAc(b1-2)Man(a1-3)Man(b1-4)GlcNAc(b1-4)GlcNAc
# In short: as §1
# [45] = target: Neu5Ac(a2-6)Gal(b1-4)GlcNAc(b1-6)GalNAc
# In short: as §1
# [46] = target: Neu5Ac(a2-8)Neu5Ac(a2-8)Neu5Ac
# In short: as §1
# [47] = target: Neu5Gc(a2-6)GalNAc
# In short: as §1
binder,measurement,setting,value
"AT1G73650(15) (Arabidopsis thaliana), F4HRY1 (protein) MGTVLDSHFLALTAIVTVIYQFIFFVITALFKFDQVTDFAGSTNFVILAVLTLVLKASWHFRQIVLTLLVVVWGLRLGIFLLMETRILQWGEDRRFDEQRGNIVRLIIFWTLQAVWVWTVSLPLTLVNASDGGGSLKPADVIGWTMETWVFGFLIEAAADQQKLSFKNSPENRGKWCDVGVWKYSRHPNYFGEMETLLWWGIFVAASPVLEGAEYLVIFGPLFLTLLLLFVSGIPLLEASADKKHGNSGAYRSYKKTTSPLILFPRGVYGNLPGWFKTVFLFEFPFYSRNLPQEGRLQNSKEKEVKDD",glycan array binding signal (z-score),[1],2.33
same,glycan array binding signal (z-score),[2],-0.048
same,glycan array binding signal (z-score),[3],-0.438
same,glycan array binding signal (z-score),[4],0.226
same,glycan array binding signal (z-score),[5],-0.567
same,glycan array binding signal (z-score),[6],-0.573
same,glycan array binding signal (z-score),[7],2.65
same,glycan array binding signal (z-score),[8],3.17
same,glycan array binding signal (z-score),[9],-0.217
same,glycan array binding signal (z-score),[10],3.4
same,glycan array binding signal (z-score),[11],-0.542
same,glycan array binding signal (z-score),[12],3.43
same,glycan array binding signal (z-score),[13],3.21
same,glycan array binding signal (z-score),[14],-0.213
same,glycan array binding signal (z-score),[15],-0.287
same,glycan array binding signal (z-score),[16],-0.354
same,glycan array binding signal (z-score),[17],2.95
same,glycan array binding signal (z-score),[18],-0.586
same,glycan array binding signal (z-score),[19],1.65
same,glycan array binding signal (z-score),[20],-0.494
same,glycan array binding signal (z-score),[21],-0.173
same,glycan array binding signal (z-score),[22],1.88
same,glycan array binding signal (z-score),[23],0.919
same,glycan array binding signal (z-score),[24],-0.333
same,glycan array binding signal (z-score),[25],-0.444
same,glycan array binding signal (z-score),[26],-0.282
same,glycan array binding signal (z-score),[27],4.01
same,glycan array binding signal (z-score),[28],-0.402
same,glycan array binding signal (z-score),[29],0.513
same,glycan array binding signal (z-score),[30],-0.569
same,glycan array binding signal (z-score),[31],0.047
same,glycan array binding signal (z-score),[32],-0.322
same,glycan array binding signal (z-score),[33],-0.41
same,glycan array binding signal (z-score),[34],-0.154
same,glycan array binding signal (z-score),[35],-0.641
same,glycan array binding signal (z-score),[36],-0.361
same,glycan array binding signal (z-score),[37],-0.508
same,glycan array binding signal (z-score),[38],-0.566
same,glycan array binding signal (z-score),[39],3.42
same,glycan array binding signal (z-score),[40],-0.402
same,glycan array binding signal (z-score),[41],1.23
same,glycan array binding signal (z-score),[42],-0.714
same,glycan array binding signal (z-score),[43],-0.428
same,glycan array binding signal (z-score),[44],-0.274
same,glycan array binding signal (z-score),[45],7.33
same,glycan array binding signal (z-score),[46],2.92
same,glycan array binding signal (z-score),[47],3.69

# Source: the supplement of paper PMC8728848
